# Screens (PubChem BioAssay)
# Most compounds without a hit are left out; they make up all but 2.6% or so of the library.
# IDE cell activ = boosts human insulin-degrading enzyme activity in HEK cells; hit rate 0.073% among 340,000; FAbeta-B cleavage, fluorescence polarization; 0% vehicle, 100% cell-free pure enzyme wells; activation, % at 5.96 µM; P14735;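 active means activation above the mean of all tested compounds plus 3 SD, set per screening campaign, cut at about 17% in these data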
# Target sequence (P14735 whole entry, looked up): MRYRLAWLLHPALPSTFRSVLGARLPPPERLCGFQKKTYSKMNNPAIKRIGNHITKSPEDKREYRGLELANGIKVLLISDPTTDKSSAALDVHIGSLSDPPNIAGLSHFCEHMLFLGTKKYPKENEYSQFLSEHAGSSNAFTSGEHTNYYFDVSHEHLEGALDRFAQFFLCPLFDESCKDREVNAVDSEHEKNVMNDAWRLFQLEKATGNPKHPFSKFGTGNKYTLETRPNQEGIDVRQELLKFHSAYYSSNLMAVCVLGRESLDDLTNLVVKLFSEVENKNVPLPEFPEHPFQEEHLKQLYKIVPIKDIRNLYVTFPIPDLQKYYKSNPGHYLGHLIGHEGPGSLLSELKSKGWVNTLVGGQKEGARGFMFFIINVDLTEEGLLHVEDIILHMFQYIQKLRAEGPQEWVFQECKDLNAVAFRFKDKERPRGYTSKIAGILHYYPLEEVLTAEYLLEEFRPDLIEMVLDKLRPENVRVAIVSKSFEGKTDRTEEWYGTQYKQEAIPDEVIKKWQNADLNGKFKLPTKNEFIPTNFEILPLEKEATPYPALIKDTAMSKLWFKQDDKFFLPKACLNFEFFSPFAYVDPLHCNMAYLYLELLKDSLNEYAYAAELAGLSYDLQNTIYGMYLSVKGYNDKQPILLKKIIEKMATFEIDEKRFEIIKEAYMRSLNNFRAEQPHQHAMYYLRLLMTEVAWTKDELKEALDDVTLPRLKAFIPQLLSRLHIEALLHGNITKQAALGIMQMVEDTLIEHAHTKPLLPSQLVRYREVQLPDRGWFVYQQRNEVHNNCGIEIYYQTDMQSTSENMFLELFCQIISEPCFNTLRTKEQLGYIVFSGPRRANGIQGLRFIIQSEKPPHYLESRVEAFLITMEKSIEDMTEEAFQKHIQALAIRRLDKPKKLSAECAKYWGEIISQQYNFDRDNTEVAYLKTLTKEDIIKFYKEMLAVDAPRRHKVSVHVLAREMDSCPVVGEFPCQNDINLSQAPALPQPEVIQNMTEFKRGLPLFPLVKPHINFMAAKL
# IDE inh = inhibitors of human insulin-degrading enzyme in cells | P14735 | HEK cells, FAbetaB cleavage, fluorescence polarization | inhibition, % at 5.59 µM | hit rate 0.41% among 320,000 | AID 434962;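 active means percent inhibition above the average of all tested compounds plus 3 SD, set per screening campaign, cut at about 16% in these data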;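 further: IDE supplied by intact live HEK cells; FP after avidin binding of uncleaved biotin substrate so inhibition keeps polarization high; 0% = DMSO wells and 100% = 60 µM reference IDE inhibitor Ii1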
# CRFBP-R2 block = CRF-BP/CRF-R2 complex antagonism | HEK293 CRF-R2/CRF-BP, CRF-induced calcium fluorescence | inhibition, % at 11.8 µM | hit rate 0.59% among 350,000;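 active means inhibition of the ligand-induced calcium signal above about 50% at the single tested concentration, limit read from the data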
# CRFBP-R2 agonist = CRF-BP/CRF-R2 complex agonism; HEK293 CRF-R2/CRF-BP, calcium dye fluorescence (FLIPR); percent of saturating CRF peptide response; activation, % at 13.2 µM; hit rate 0.46% among 350,000; AID 588473;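 active means activation of at least 50%, plus an integration ratio under a set limit after plate pattern correction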;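 further: plate controls were neutral control wells without compound for no effect and CRF at EC100 for full effect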
# TPT1 inhibitor = C. albicans TPT1 enzyme inhibition; recombinant caTPT1, FP RNA substrate dephosphorylation; inhibition, % at 5 µM; hit rate 0.81% among 300,000; AID 1962;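 active means inhibition above the mean of all tested compounds plus 3 SD, set per screening campaign, cut at about 24% in these data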;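 further: plate controls were DMSO alone for no effect and ferristatin control at 100 nM for full effect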
# Myeloid diff MLP = compounds promoting myeloid differentiation; ER-HoxA9 myeloid progenitors, lysozyme-GFP differentiation, flow cytometry; calls only at 10 µM; hit rate 1% among 360,000; AID 624256;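 active means normalized GFP-positive differentiation at or above the plate's own cutoff, the solvent-only control mean plus 3 SD; inconclusive means no clear call, values can overlap the other calls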;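 further: cells exposed to compound for four days before flow analysis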
# Starred values were filed as active, the others as inactive; i = inactive; u = inconclusive; x = no result given; + = active, no number.
SMILES,IDE cell activ,IDE inh,CRFBP-R2 block,CRFBP-R2 agonist,TPT1 inhibitor,Myeloid diff MLP
O=C(NC(=S)Nc1ccc2oc(=O)ccc2c1)c1cc2ccccc2o1,-3,-2,14,0,1,i
Cc1ccc(C)c2nc3sc(C(=O)N4CCCc5ccccc54)c(N)c3cc12,1,-5,-154,60*,22,+
O=C1c2ccccc2S(=O)N1c1cccc(F)c1 (centres undefined),x,x,3,9,x,i
O=C1C=C(NCc2ccccc2)c2ccccc2C1=O,-2,x,-3,-1,x,+
C=CCOc1ccc(/C=C2/C(=N)N3N=C(CC(=O)N4CCCC4)SC3=NC2=O)cc1OC,0,9,-16,1,8,i
Cc1ccc2nc(/C(C#N)=C/c3ccccc3C(=O)O)[nH]c2c1,7,2,15,1,7,i
N#Cc1c(-c2ccco2)cc(-c2cccnc2)nc1N,3,4,-3,1,2,i
COCCNC(=S)N(C)[C@H]1C[C@H]2c3cc(-c4ccccc4)ccc3CCN2C(=O)[C@H]1[C@H](C)O,x,x,-12,-2,x,i
COCCNC(=O)c1ccccc1NC(=O)c1ccc(OC)c(OC)c1,0,-3,3,0,0,+
O=C1CCc2nc3ccccc3c(=O)n2N1,0,2,80*,-1,-1,i
COc1cc(C2Nc3cccc4cccc(c34)N2)ccc1O,19*,-1,4,1,0,i
CCOc1ccc(S(=O)(=O)NCC(=O)OCc2nnc(-c3ccccc3)o2)cc1,3,1,0,0,x,i
CCCOc1cccc(C2C(C(=O)c3cc4ccccc4o3)=C(O)C(=O)N2c2cc(C)on2)c1 (centres undefined),6,-3,6,0,5,i
CC(C)(C)C1COc2ccccc2N1C(=O)c1ccccc1Cl (centres undefined),0,0,-62,57*,1,i
COc1ccc(N2C(=O)c3cccc4c(N(C)CCO)ccc(c34)C2=O)cc1,-45,x,-57,77*,x,i
CCCC(=O)OCCNc1cc(Sc2nccn2C)c2nonc2c1[N+](=O)[O-],-11,6,52*,-2,2,u
COc1ccc(N=Cc2c(O)n(-c3cccc(C)n3)c(=O)c3ccccc23)c(OC)c1,6,4,-49,72*,21,i
C#CCOCCOCCOCCNc1nc(N2CCN(C(=O)CCCCCCCCCCNC(=O)[C@H](CCCCN)n3cc(CCO)nn3)CC2)nc(N2CCN(C(=O)CCCCCCCCCCNC(=O)[C@H](CCCN=C(N)N)n3cc(C[C@@H](C)CC)nn3)CC2)n1,40*,1,-43,18,5,i
CCOC(=O)N1CCN(S(=O)(=O)N2CCCC(C(=O)NCc3cccc(OC)c3)C2)CC1 (centres undefined),3,5,-8,0,4,+
O=C(C[C@@H]1C/C=C/CCCC(=O)O[C@H](c2ccccc2)CNC1=O)N[C@H](CO)Cc1ccccc1,1,1,4,-1,x,i
CCN(c1ccccc1)c1nc(=O)c2cccnc2s1,-19,7,29,1,-3,i
CCN1CCN(c2ccc(S(=O)(=O)N3CCOCC3)cc2NC(=O)c2cc(Cl)nc3ccccc23)CC1,-1,-4,82*,-1,1,i
Cc1ccc2nc3c(cc(C(=O)NCc4ccco4)c(=N)n3C3CCCC3)c(=O)n2c1,-5,0,x,x,-1,i
COc1cccc2cc(-c3nc4ccccc4[nH]3)c(=O)oc12,-5,-2,0,-1,0,i
O=C1NC(=S)S/C1=C/c1ccc(N2CCOCC2)o1,-21,8,-56,52*,15,+
SMILES,IDE cell activ,IDE inh,CRFBP-R2 block,CRFBP-R2 agonist,TPT1 inhibitor,Myeloid diff MLP
C=CCOc1ccc2ccccc2c1CNCCCN1CCOCC1,1,-5,6,0,0,x
CNc1c(NS(=O)(=O)c2ccc(C3CCCCC3)cc2)c(=O)oc2ccccc12,-1,-1,15,3,-2,i
COCCCNC(=O)CCCn1c(=O)c2ccccc2n(CC(=O)Nc2c(C)cc(C)cc2C)c1=O,5,-1,-17,-4,-1,+
Nc1ccccc1SCCS(=O)(=O)c1ccc(Cl)cc1,0,0,17,0,2,i
Cc1onc(-c2ccccc2Cl)c1C(=O)NCc1nnnn1-c1ccc(F)c(F)c1,x,x,5,-3,x,i
CN(CC(=O)Nc1cccc(F)c1)C(=O)c1cccnc1Sc1ccccc1,2,4,-5,2,-3,i
COC(=O)c1cc(OC)c(OC)cc1NC(=O)c1c(-c2ccccc2)noc1C,3,-5,68*,-1,-2,+
O=C(O)c1cn[nH]c1-c1cccc([N+](=O)[O-])c1,3,2,9,-1,0,i
O=C(NCCc1ccccc1F)c1cccc2cccnc12,-5,2,-2,0,3,+
O=C(Nc1ccccn1)c1cccs1,5,2,-23,0,-3,i
O=C(C1CCC(=O)N(C2CCCC2)C1)N1CCC(Oc2cccc(F)c2)CC1 (centres undefined),2,-1,6,-1,2,+
FC(F)(F)c1cc(-c2cccs2)nc2nc(N3CCOCC3)sc12,4,2,-11,1,2,i
COc1cccc(/C=C2\C(=O)C(=O)c3ccccc32)c1,-3,0,76*,-3,3,+
COc1ccc2ccccc2c1CNCCCN1CCOCC1,4,6,67*,-2,0,i
CCSc1nsc(NC(=O)Nc2cccc(F)c2)n1,5,13,13,52*,0,i
CCCN(CCO)C1CCN(CCc2ccccc2)CC1,4,9,-2,6,-4,i
Cc1nn(C)cc1CN(C)C(=O)c1ccc(OC2CCN(Cc3ccccn3)CC2)cc1,5,4,57*,2,-2,i
S=c1nc(Cc2ccccc2)[nH]c2ccccc12,-6,-3,11,-1,0,+
C[C@@H](c1ccccc1)N1C[C@@H](COCc2ccccc2)Oc2cc(N3CC[C@@H](O)C3)ccc2S1(=O)=O,x,x,x,x,x,i
CCCCN(C(=O)c1ccc(NC2CC2)c([N+](=O)[O-])c1)c1c(N)n(CC(C)C)c(=O)[nH]c1=O,3,-4,-2,0,x,i
CCOC(=O)C1=C(CSc2nc(-c3ccccc3)ccc2C#N)OC(N)=C(C#N)C1c1ccc(OC)cc1 (centres undefined),-7,3,-88,50*,23,+
